In PubChem BioAssay (NCATS):
Records with an inconclusive call do not appear. Active and inactive are the calls of the source. The call rests on the fitted dose curve; in most records, active means well fitted cell-killing curve with a large enough effect; inconclusive means small, poorly fitted or top-dose-only effect; inactive means flat fitted curve, though single readings scatter.

experiment: qHTS of pediatric cancer cell lines to identify multiple opportunities for drug repurposing: Primary screen for Rh18 cells (AID 1347102); conditions: Rh18 rhabdomyosarcoma viability, CellTiter-Glo luminescence, 48 h; series mostly up to 46 µM; activity change, negative = cytotoxic: at the top concentration; further: nearly all actives have a fitted effect of over 65% in size
Text: Drug repurposing or repositioning has been offered as a strategy for drug development in oncology programs. This approach has special potential for childhood cancers and other rare or orphan diseases, where the expected return on new drug development has been a disincentive to pharmaceuticals.
In this project we exploit the poly-pharmacology of drugs to discover new indications via phenotypic screening of a panel of 19 well-characterized cell lines derived from solid tumors seen in children and adolescents. The goal is to identify approved drugs with previously unrecognized anticancer properties that has the potential to reveal new mechanisms and biological processes involved in carcinogenesis or drug resistance. We employed a titration-based paradigm (quantitative high-throughput screening or qHTS), where all compounds were tested at multiple concentrations for their effect on cell viability. Concentration-response curves (CRCs) were derived directly from the primary screen, and both potency and efficacy values were used to identify compounds with robust bioactivity profiles. We screened the NIH Chemical Genomics Center (NCGC) Pharmaceutical Collection (NPC) and Mechanism Interrogation Plate (MIPE) small molecule collections of approved and investigational compounds against these cell lines; and measured metabolically active cells after 48 hours of compound treatment as a proxy for cell viability.
Assay Submitter: Nathalia J. Martinez, National Center for Advancing Translational Sciences, National Institutes of Health, Rockville, MD, USA; email: natalia.martinez@nih.gov
[1] Shen, M et al. Quantitative high-throughput phenotypic screening of pediatric cancer cell lines identifies multiple opportunities for drug repurposing. Oncotarget 2017 Dec 19;9(4):4758-4772. PMID 29435139.
The cells were obtained from University of North Carolina (UNC), Pediatric Preclinical Testing Program (PPT), and Coriell Institute (CI).
qHTS cell viability assay:
Cells were assayed in growth media at a density of 500-1,000 cells/well. Five microliters of cells were dispensed into 1,536-well, white, solid-bottom, TC-treated plates (Greiner Bio One) using a multidrop dispenser and incubated at 37 degrees C, 5% CO2, under a humidified atmosphere for 5 hours. Twenty-three nanoliters of compounds and controls (neutral control DMSO or positive control bortezomib at final concentration of 2.3 µM) were subsequently transferred by Kalypsys pintool. For primary screens, the MIPE collection was tested at 11-point dilutions (final concentrations range from 0.78 nM to 46 µM) and the NPC collection at 8-point dilutions (final concentrations range from 0.59 nM to 46 µM). Compounds tested in follow-up screens were assayed at 11-point dilutions. Cells were incubated for 48 hours, followed by addition of 3 µL of CellTiter-Glo (Promega). After a 15 min incubation at room temperature, samples were analyzed for luminescence intensity using a ViewLux High-throughput CCD imager equipped with clear filters.
On the % scale 0 is the no-effect control and ±100 the full control effect.

Row | SMILES | activity change, negative = cytotoxic
1 | O=C(O)Cn1c(C(=O)Nc2nc(-c3ccccc3Cl)cs2)cc2ccccc21 | 7.86% (inactive)
2 | Cc1cccc(C)c1NC(=O)CC12CCCN1CCC2 | -7.37% (inactive)
3 | C[C@]1(Cn2ccnn2)[C@H](C(=O)O)N2C(=O)C[C@H]2S1(=O)=O | 14.1% (inactive)
4 | CC(=O)Nc1ccccc1 | 1.26% (inactive)
5 | C[C@H]1COc2c(C3(N)CC3)c(F)cc3c(=O)c(C(=O)O)cn1c23 | 3.73% (inactive)
6 | COc1cc(C(=O)NCCCCCC(=O)O)cc(OC)c1OC | 10.4% (inactive)
7 | O=C(CN1CCNCC1)NC1CCCCC1 | 5.98% (inactive)
8 | C=CCSCC1Nc2cc(Cl)c(S(N)(=O)=O)cc2S(=O)(=O)N1 (stereo not given) | 5.82% (inactive)
9 | O=S1(=O)OC(c2ccc(O)cc2)(c2ccc(O)cc2)c2ccccc21 | 5.92% (inactive)
10 | CCCCCCCC(=O)OCC(COC(=O)CCCCCCC)OC(=O)CCCCCCC | 11.5% (inactive)
11 | COC(=O)N/N=C/c1c[n+]([O-])c2ccccc2[n+]1[O-] | -6.12% (inactive)
12 | C[N+]1(C)CCCC(OC(=O)C(O)(c2ccccc2)c2ccccc2)C1 (stereo not given) | 12.1% (inactive)
13 | CC(C)C[C@@H](N)C(=O)O | 8.96% [at 16.1 µM] (inactive)
14 | CC(=O)OCC(COC(C)=O)OC(C)=O | 6.63% (inactive)
15 | C/C=C/C(=O)N(CC)c1ccccc1C | 7.99% (inactive)
16 | NC(N)=NS(=O)(=O)c1ccc(N)cc1 | 12% (inactive)
17 | CN/C(=C\[N+](=O)[O-])NCCSCc1csc(CN(C)C)n1 | 11.9% (inactive)
18 | CC(C)NC[C@@H](O)COc1ccc(CC(N)=O)cc1 | 19% (inactive)
19 | NC(N)=NCCN1CCCCCCC1 | 6.63% [at 0.597 µM] (inactive)
20 | CC(=O)NCc1c(I)c(NC(C)=O)c(I)c(C(=O)O)c1I | 7.55% (inactive)

Row | SMILES | activity change, negative = cytotoxic
21 | Cn1c(=O)c2c(ncn2CCO)n(C)c1=O | -5.41% (inactive)
22 | OC[C@@H](O)[C@@H](O)[C@H](O)[C@H](O)CO | -4.89% (inactive)
23 | Cc1ccc(S(=O)(=O)NC(=O)NC2CCCCCCC2)cc1 | 2.28% (inactive)
24 | O[C@@H]1CO[C@H]2[C@@H]1OC[C@@H]2O | 6.71% (inactive)
25 | NNC(=O)CP(=O)(c1ccccc1)c1ccccc1 | 2.91% (inactive)
26 | NS(=O)(=O)c1cc(C2(O)NC(=O)c3ccccc32)ccc1Cl (stereo not given) | 14% (inactive)
27 | C1CCN2C[C@@H]3C[C@@H](CN4CCCC[C@@H]34)[C@H]2C1 | -2.79% (inactive)
28 | CC(=O)N(CC(O)CN(C(C)=O)c1c(I)c(C(=O)NCC(O)CO)c(I)c(C(=O)NCC(O)CO)c1I)c1c(I)c(C(=O)NCC(O)CO)c(I)c(C(=O)NCC(O)CO)c1I (stereo not given) | 17% (inactive)
29 | O=C(Cn1ccnc1[N+](=O)[O-])NCCO | 16.9% (inactive)
30 | COc1cc(O)cc(O)c1 | -1.8% (inactive)
31 | Nc1ccc(S(=O)(=O)c2ccc(N)cc2)cc1 | 22.3% (inactive)
32 | COC(=O)c1cccnc1 | 16.8% (inactive)
33 | Nc1ccc(C(=O)Oc2ccccc2)c(O)c1 | -2.88% (inactive)
34 | CCN(CC)S(=O)(=O)c1ccc(C(=O)O)cc1 | 9.72% (inactive)
35 | CN1C(C)(C)CCCC1(C)C | -2.2% (inactive)
36 | CC(=O)N(CC(O)CO)c1c(I)c(C(=O)NCC(O)CO)c(I)c(C(=O)NCC(O)CO)c1I (stereo not given) | 9.28% (inactive)
37 | c1ccc2[nH]ccc2c1 | 15.5% (inactive)
38 | CNc1c2c(nn1C)CCCC2 | 0.912% (inactive)
39 | CCCCCC(N)=O | 7.51% (inactive)
40 | C=CCN1C[C@H](C(=O)N(CCCN(C)C)C(=O)NCC)C[C@@H]2c3cccc4[nH]cc(c34)C[C@H]21 | 17.2% (inactive)
